In PubChem BioAssay AID1347426 (Functional Genomics Laboratory (NCATS/FGL), 2020) one finds median seed-adjusted z-score data, which are given here for 69 sequences.

The whole screen tested about 31,000 sequences, of which about 1,400 (4.5%) were called active.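 How the source made its calls: active means median seed-adjusted z-score above 1 or below -1; inactive means the rest.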 This excerpt belongs to a sample that is enriched for actives.

The test is described as follows: Novel Modifiers of Survival Motor Neuron (SMN) Protein: Gene Identification via Genome-wide siRNA Screen.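 Further: luminescence tracks full-length SMN protein made from the SMN2 reporter.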 Particulars: HEK293T SMN2-luciferase reporter, siRNA knockdown, 72 h; actives lie on both sides. The method, boiled down: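 Luciferase signal, proportional to full-length SMN made from an SMN2 cDNA reporter in stable HEK293T cells, was read 72 h after siRNA reverse transfection. Values were expressed as MAD scores after non-targeting-control normalization and log10 conversion; seed analysis flagged off-targets.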
For orientation: In a reporter assay the amount or activity of a reporter protein is the signal.
Consider CCAUUGUCUUCCACCGAAATT against RAN, for which the median seed-adjusted z-score is -3.09 (active). Take GGCUCAACAUACAUCAGAATT against ZNF350: the median seed-adjusted z-score is 0.133 (inactive). To GCAGUGUAUAGAACGAGAATT against RNGTT belongs -1.55 (active). To GGACAAAGUCCUAAAGAAATT against MGC21874 belongs -0.354 (inactive); to ACAUGUUUUUAGAAUUGCUTT against TST, 0 (inactive). For CCGUUAGACCAGAACGGAATT against MGA, the median seed-adjusted z-score was 0.0136 (inactive). Turning to GGUUUGGAGCGAGAGUGGATT against ASB10, the median seed-adjusted z-score is 0 (inactive).

Turning to AGAUUGAAAUCGACUUUGATT against BRD4, the median seed-adjusted z-score is 1.13 (active). For the sequence CCAGUUCGCUAUCACCAAATT against MATN1, the median seed-adjusted z-score is -0.271 (inactive). For AUCAAGUCUUCUUACAAGATT against VDAC2, the median seed-adjusted z-score was 0.648 (inactive).

Regarding ACAUAGCCGUGUCCAGGUATT against GLYCTK, the median seed-adjusted z-score was 0.0328 (inactive).

Turning to GUCUUUCAGGUGUACCCAUTT against GATA1, the median seed-adjusted z-score is 0.371 (inactive).

For the sequence CUAUAGCAAGUGAACUAAATT against COG5, the median seed-adjusted z-score is -0.0609 (inactive). As to CCCUAGGCCUUUUACGAAATT against RAG1, the median seed-adjusted z-score was -1.35 (active). To AGUACAACCUGGUGACGCATT against ZNF710 belongs 0 (inactive); to GAGUAUGCCGUGAAGAUCATT against RPS6KA2, 0.139 (inactive). With GCUCGAUUAACAAAAUAUATT against SLC30A5, the median seed-adjusted z-score is 0.401 (inactive). CAUCACCUAUUGGAUCCAATT against MMP9: the median seed-adjusted z-score was -1.15 (active).

With CCUAUUUGGUGUUAACAUATT against DIRAS1, the median seed-adjusted z-score was -0.751 (inactive). With UGAAGUUGCUGGACGCGUATT against DAD1, the median seed-adjusted z-score was -0.45 (inactive). For the sequence GGAUGGAGACUACGAGUUUTT against STK4, the median seed-adjusted z-score is 0.652 (inactive). The same measure for GGUAUCACCUAUACAGAAATT against FKBP11: -0.085 (inactive).

GCUGACUACUUGAAGUUCATT against DYRK1A: the median seed-adjusted z-score was -1.3 (active). The same measure for GGUCAUAGCCUACUGUCUATT against SLC32A1: -0.251 (inactive); for GCAACUCCUUCCUCGCUAATT against RBM17: 0 (inactive); for GAUAAUGGAAGGUGAAUUUTT against PMS2L3: 0.175 (inactive). On to CCCGGUCACUUCUGAGAAATT against ZNF696, for which the median seed-adjusted z-score is 0.17 (inactive). For GACUGCUGCUUAUCAACAATT against SPR, the median seed-adjusted z-score was 0.0329 (inactive). To CAAGAAUGACUGUGAUGAATT against PLA2G12A belongs 0.139 (inactive); to GAAUGGGUCUUGUAAAUCATT against PPAT, -1.51 (active).

For the sequence GCAACGUGUUGAUGAUGCATT against ADAD1, the median seed-adjusted z-score was -0.0795 (inactive). On to GACCUUACCUCAGACUAGATT against EXOG, for which the median seed-adjusted z-score is 0.746 (inactive). To CAGUCAAUGUUGUUCAGUUTT against GARS belongs 0.138 (inactive); to GGGACUUUUGCAAAGGAAATT against CLEC5A, -1.07 (active). For the sequence GAUGAUCUGUGAGACCAAATT against BOC, the median seed-adjusted z-score was -0.0192 (inactive). With AGCACUGCAUGUUCACCGATT against KLHL25, the median seed-adjusted z-score was -0.0146 (inactive). Consider GGAGUUACUCCAUUAACUATT against JARID1C, for which the median seed-adjusted z-score was 0.372 (inactive). On to CAAAGUGGAUUCAAAGAUUTT against PRKCH, for which the median seed-adjusted z-score is 0.761 (inactive).

On to CCGCAGUUCUAGGUCCAAUTT against ABCC2, for which the median seed-adjusted z-score was -0.0464 (inactive). The same measure for GGCGAAAAAUUGCUACCGATT against PSMC2: -1.96 (active); for GCAGAGUCACUUUGACAAUTT against CHRNG: 0.221 (inactive); for GUGCGAAGGUUUUUAAUCATT against ZNF816A: 0.39 (inactive). Turning to UCCUUGUUGUGGACAGGGATT against SPINK4, the median seed-adjusted z-score was -0.0134 (inactive). As for GCAUGUAAUGAGUAUCACATT against MRS2, the median seed-adjusted z-score was 1.38 (active). For the sequence AGCUUAUGCAUUUGGCAAATT against APBA3, the median seed-adjusted z-score was -0.119 (inactive). “CAAAUUGAGUCACUCUUAATT against MGAT2”: the median seed-adjusted z-score is -0.124 (inactive). GCAUUGCAGAGAACCGACATT against METTL7A: the median seed-adjusted z-score is 0.278 (inactive). On to GGAGGACAAUCAGCAAGGATT against SPOCK2, for which the median seed-adjusted z-score is 0.967 (inactive). Regarding GAAGUAGACUUGAUACGAATT against AQR, the median seed-adjusted z-score was -1.56 (active). Regarding CUAUCCAACUCAAACGAUUTT against USP9Y, the median seed-adjusted z-score is 0.012 (inactive). Turning to AACUUGUAUUCUUAGGUUUTT against SAR1A, the median seed-adjusted z-score is 0.0213 (inactive).

As to CACCAGAUCUACCAGUUCATT against ADM, the median seed-adjusted z-score was 0.65 (inactive).

On to GAGCAGGUGUUAUUAUGGATT against CLCN3, for which the median seed-adjusted z-score was -0.0801 (inactive). Consider GGACUCAGGUCUCAUGUGATT against KRTAP5-7, for which the median seed-adjusted z-score was -0.279 (inactive).

As for GCAUUGGUGUAUGGAAUUATT against SLC6A15, the median seed-adjusted z-score was 0.0939 (inactive). As for CCUGGACGAGUUUAUAAUATT against AP1S3, the median seed-adjusted z-score was 0.153 (inactive). Take AAUCAGAUCAAAAACAUAATT against TNFRSF10C: the median seed-adjusted z-score is 0 (inactive). As to GAGCAAGACUUCUACGUGATT against SERPINA5, the median seed-adjusted z-score is -1.01 (active).

With GGGCCGUGCUGAUUGAGAATT against GPX2, the median seed-adjusted z-score was -0.21 (inactive). To CAGUGCUCAUGGAACUCUUTT against HMGCS2 belongs -0.465 (inactive); to CAUUCGCAUUCAGUCCAUATT against FRAP1, -1.02 (active); to GCAUACAUCAUGACCGUCATT against DUSP22, 0 (inactive). For the sequence GGACCAUAACUCUUACGUATT against RBM26, the median seed-adjusted z-score was -0.967 (inactive). As to GCUGCUGAAAGAUAUGAAATT against SPCS3, the median seed-adjusted z-score is 0.417 (inactive). Turning to CGGGUGCACUACUACAUCUTT against GBGT1, the median seed-adjusted z-score is 0.48 (inactive). As to GGAAGGAAUUCAACCGGAUTT against ZNF366, the median seed-adjusted z-score was 0.585 (inactive).

GCUUUGAAACUACAGAUGATT against HNRNPA3: the median seed-adjusted z-score was 0.915 (inactive). For the sequence GCAUAUUCCGGUGAUAACUTT against RAB6C, the median seed-adjusted z-score was -1.08 (active). To CCAACAAGCUGUCUCCCUATT against CENPB belongs 0.292 (inactive).
